Measurements taken from PubChem BioAssay AID720504 (National Center for Advancing Translational Sciences (NCATS), 2013).
The campaign covered roughly 360,000 compounds. About 10,000 (2.8%) were called active. About 4% were inconclusive and are not listed. The full list was thinned out, with actives kept by preference. A number with no mark means an inactive call. Calls follow the shape of the dose curve; as a rule, active = well fitted inhibition curve with a large enough effect; inconclusive = small, poorly fitted or top-dose-only effect; inactive = flat fitted curve, though single readings scatter.

Each molecule was assayed against Serine/threonine-protein kinase PLK1 (Homo sapiens) (UniProt P53350) (assay: qHTS for Inhibitors of PLK1-PDB (polo-like kinase 1 - polo-box domain): Primary Screen). Conditions: Plk1 PBD binding of FITC phosphopeptide, fluorescence polarization.
Chain of Serine/threonine-protein kinase PLK1 (Homo sapiens) (P53350 whole entry, looked up, the tested form may be a part): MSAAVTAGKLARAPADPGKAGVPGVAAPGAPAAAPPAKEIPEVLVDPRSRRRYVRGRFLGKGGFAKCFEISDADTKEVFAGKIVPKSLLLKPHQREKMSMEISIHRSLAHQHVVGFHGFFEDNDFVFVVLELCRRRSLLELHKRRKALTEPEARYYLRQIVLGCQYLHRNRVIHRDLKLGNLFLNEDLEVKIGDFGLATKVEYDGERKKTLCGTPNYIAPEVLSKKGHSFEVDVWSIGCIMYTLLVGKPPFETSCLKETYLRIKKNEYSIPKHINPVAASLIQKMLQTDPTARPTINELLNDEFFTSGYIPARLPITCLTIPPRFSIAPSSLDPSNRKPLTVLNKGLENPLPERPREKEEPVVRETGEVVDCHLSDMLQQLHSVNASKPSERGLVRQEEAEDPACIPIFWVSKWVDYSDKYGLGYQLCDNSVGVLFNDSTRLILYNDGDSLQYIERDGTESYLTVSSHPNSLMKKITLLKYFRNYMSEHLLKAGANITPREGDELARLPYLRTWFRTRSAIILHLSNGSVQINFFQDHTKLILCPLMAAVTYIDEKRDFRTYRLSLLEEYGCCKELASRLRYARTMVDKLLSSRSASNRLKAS
% is scaled to controls: 0 for no effect and ±100 for the full control effect; potency is read from the fitted curve at half-maximal effect.
Also: nearly all actives have a fitted effect of over 65% in size.
For max response, negative = inhibition in this document: series mostly up to about 57 µM.

SMILES | max response, negative = inhibition | Potency
O=C(NC1Cc2ccccc2C1)c1cc(COc2cccc(C(F)(F)F)c2)on1 | -5.34% | –
CC1=C(C(=O)N(C(C)C)C(C)C)CC(CC(=O)NCCCCc2ccccc2)C(=O)N1CCC1=CCCCC1 (stereo unspecified) | 1.49% | –
O=S(=O)(NC1CCCCC1N1CCCCC1)c1ccc(Cl)cc1 (stereo unspecified) | 3.73% | –
COC(=O)c1ccc(COC(=O)c2c(C)nn(Cc3ccccc3Cl)c2Cl)o1 | -10.8% | –
CCCCN(C=O)c1c(CC)nc2c(OCCC3CCCCC3)cccn12 | -1.3% | –
O=S1(=O)CC(N2CCN(c3ccccn3)CC2)CN1Cc1ccc(F)cc1 (stereo unspecified) | -5.38% | –
COc1ccc(C(C[N+](=O)[O-])n2nc(C)cc2C)cc1 (stereo unspecified) | – | 26.7 µM (active)
O=C1NC[C@@H](CCCCN2CCN(CCc3ccc(O)cc3)C(=O)C2=O)N(CC2CCCCC2)C1=O | -8.33% | –
COc1cccc(CN(C)C(=O)CC23CC4CC(CC(C4)C2)C3)c1OC | – | 29.9 µM (active)
O=C(CN1C(=O)NC2(CCc3ccccc32)C1=O)NC1CCCCC1 (stereo unspecified) | 2.51% | –
CCCn1c(SCC(=O)Nc2c(C)cccc2C)nnc1C(C)C | -7.66% | –
C=CCn1c2c(c3ccccc31)CCC2 | -9.68% | –
COc1cccc(NC(=O)C2(C)CCN2Cc2ccccc2Cl)c1 (stereo unspecified) | 4.24% | –
CC(NC(=O)c1ccco1)C(=O)Nc1nc(-c2ccccn2)cs1 (stereo unspecified) | -15.6% | –
Cc1ccccc1OC(=O)Cn1c(C(F)(F)F)nc2ccccc21 | – | 15 µM (active)
COC(=O)c1ccc(NC(=O)C23CC4CC(C2)CC(n2cnc(Cl)n2)(C4)C3)cc1 | – | 23.8 µM (active)
O=C1CSC(=S)N1c1ccc(O)cc1 | 1.87% | –
COc1ccc(C2CC(c3cccs3)=NN2C(=O)CSc2nncs2)cc1OC (stereo unspecified) | -11.3% | –
Cn1c(NCc2cccnc2)nc2cc(-c3ccc(F)cc3)sc2c1=O | -3.07% | –
CCc1nc2c(OCCOc3ccccc3)cccn2c1N(C)C(=O)c1ccccc1F | -11.2% | –
CCOC(=O)c1sc(=NC(=O)c2ccc(Br)cc2)n(C)c1C | -3.76% | –
COC(=O)c1sc(N2CCN(Cc3ccccc3)CC2)nc1N | -4.47% | –

SMILES | max response, negative = inhibition | Potency
COc1cc(C)c(S(=O)(=O)N2CCOCC2)c(C)c1C | -14.4% | –
Cc1cc(C(=O)OCC(=O)N2C(C)CCCC2C)c2ccccc2n1 (stereo unspecified) | -9.12% | –
COc1ccc(C(C)(O)c2nc(-c3cc(F)cc(F)c3)cs2)cc1 (stereo unspecified) | 4.82% | –
COc1ccc(-c2cc3nc(NCCOc4ccccc4)ccn3n2)cc1 | -1.91% | –
CC(=O)Nc1ccc(S(=O)(=O)NCCc2ccccc2)cc1 | 0.463% | –
CC(=O)Nc1ccc(CN2CCN(Cc3ccc(F)c(F)c3)C(CCO)C2)cc1 (stereo unspecified) | – | 18.9 µM (active)
S=C(c1ccc(-c2ccccc2)o1)N1CCCCC1 | – | 9.47 µM (active)
Cc1nn(C)c(C)c1C(C)NC(=O)c1ccc(OC2CCN(Cc3ccccn3)CC2)cc1 (stereo unspecified) | – | 2.12 µM (active)
COc1ccc(NC(=O)C2Cc3c(-c4cccc(NC(C)=O)c4)ccnc3O2)cc1OC (stereo unspecified) | -15.4% | –
CC(=O)c1ccc(Nc2nc(C(N)c3ccccc3Cl)cs2)cc1 (stereo unspecified) | -10.4% | –
CCOC(=O)c1c(NC(=O)CSc2cn(CC)c3ccccc23)sc2c1CCC2 | -5.08% | –
COc1ccc(OCc2nnc3n2N=C(c2ccccc2)C(CC(=O)O)S3)cc1 (stereo unspecified) | – | 1.5 µM (active)
Cn1nc(N)c2ncc(C(Cl)(Cl)Cl)nc21 | -4.91% | –
CCc1c(C)sc(NC(=O)c2cccs2)c1C(N)=O | – | 4.74 µM (active)
CC(C(=O)NC1CCCC1)N(c1ccc(Oc2ccccc2)cc1)S(C)(=O)=O (stereo unspecified) | -1.83% | –
CNS(=O)(=O)c1ccc2c(c1)[nH]c(=S)n2C | -13.6% | –
O=C(NCCOc1ccccc1)N1[C@H]2CC[C@@H]1C=C(c1ccc(F)cc1OCc1ccccc1)C2 | -5.72% | –
COc1ccc(OC)c(C(O)c2ncc(-c3cccc(C(F)(F)F)c3)[nH]2)c1 (stereo unspecified) | 6.6% | –
Cc1ccnc(NS(=O)(=O)c2ccc(NC(=O)c3oc4ccccc4c3C)cc2)n1 | -5.87% | –
CSc1ccccc1C(=O)Nc1cccc(C(C)=O)c1 | – | 23.8 µM (active)
COC(=O)c1sc(=S)n(-c2ccccc2)c1N | – | 10 µM (active)
CCN(CC)C(=O)C1=C(C)N(Cc2ccc(OC)cc2)C(=O)C(CC(=O)NCc2ccco2)C1 (stereo unspecified) | 5.53% | –

SMILES | max response, negative = inhibition | Potency
CCC(Oc1ccccc1)C(=O)NCc1cccnc1 (stereo unspecified) | – | 18.9 µM (active)
Cn1cc(CNC(=O)c2ccc(OC3CCN(Cc4ccccn4)CC3)cc2)cn1 | -5.74% | –
Cc1ccn(CC(=O)NC2CCCN(Cc3ccccc3F)C2)n1 (stereo unspecified) | -1.67% | –
Cc1ccc(-c2nn(-c3ccccc3)cc2C(=O)Nc2cccc(S(=O)(=O)N3CCOCC3)c2)cc1 | -5.73% | –
CNC(=O)c1ccc(CN(C)C(=O)c2cc(C3CC3)nc3c2cnn3C(C)C)cc1 | -13.7% | –
CC1(Cc2cccc(C#N)c2)C(=O)Nc2ccc(-c3cccc(C(F)(F)F)c3)cc21 (stereo unspecified) | -6.86% | –
CCCCCCNC(=O)O[C@]12C[C@@H](C(=O)OC)[C@@H](C(=O)OC)C[C@@]1(O)CN(S(=O)(=O)c1ccc(C)cc1)C2 | -1.62% | –
O=C(Nc1ccccc1Cl)/C(Cl)=C(\Cl)S(=O)c1ccccc1 (stereo unspecified) | – | 1.34 µM (active)
O=C(Cn1cnc2c(OCc3ccccc3)ncnc21)NCc1nc2ccccc2[nH]1 | – | 21.2 µM (active)
COc1ccc(NS(=O)(=O)c2ccc(NC(=S)NC(=O)CC(C)C)cc2)cc1 | -14.2% | –
CN1OC[C@@H]2CN(C(=O)C(C)(C)C)[C@H](c3ccc(-n4ccnc4)cc3)C[C@@H]21 | -0.5% | –
C[C@@H]1CN([C@H](C)CO)C(=O)CCCn2cc(nn2)CO[C@H]1CN(C)S(=O)(=O)c1ccc(Oc2ccccc2)nc1 | -19.7% | –
Cn1cc(C2OC(=O)c3ccccc32)c2ccccc21 (stereo unspecified) | -13.8% | –
COC(=O)c1ccc(N2CCOCC2)c(NC(=O)c2ccc3c(c2)OCCO3)c1 | 0.435% | –
Cc1cc(NC(=O)CCC(=O)N(CC(=O)NCC2CCCO2)c2ccccc2C)no1 (stereo unspecified) | -1.5% | –
O=C(Nc1ccc(S(=O)(=O)Nc2ccccn2)cc1)c1ccccc1 | -2.45% | –
CC1(C(=O)NS(=O)(=O)Cc2cccc(Cl)c2)CCN1C(=O)Cc1ccc(Cl)cc1Cl (stereo unspecified) | -4.29% | –
CN1C(=O)/C(=C\c2cc(Br)cs2)c2ccccc21 | 9.61% | –
C#Cc1cc(N2CCN(C(=O)c3ccoc3)CC2)n2nc(-c3cccc(Cl)c3)cc2n1 | -12% | –
CCOC(=O)C1=CC[C@@H](c2ccccc2)N(S(=O)(=O)c2ccc(C)cc2)[C@H]1c1cccc(OC)c1 | -10.4% | –
CC(=O)Nc1ccc(S(=O)(=O)Nc2ccc(N3CCCCC3)cc2)cc1 | -2.92% | –
O=C(Nc1ccc2c(c1)[C@@H]1C[C@@H](CC(=O)N3CCCCC3)O[C@@H](CO)[C@@H]1O2)NC1CCCCC1 | 2.32% | –

SMILES | max response, negative = inhibition | Potency
CCOC(=O)[C@]12CCCC=C1N(Cc1ccc3c(c1)OCO3)C(=O)[C@H](CC(=O)N1CCN(C(=O)c3ccco3)CC1)C2 | -17.4% | –
OC[C@@H]1CN(Cc2ccc(-c3ccccc3)cc2)C[C@H](n2cnc3c(NC4CCCC4)ncnc32)O1 | 4% | –
O=S(=O)(c1cccc(C(F)(F)F)c1)N1c2ccccc2-n2cccc2C1c1cccnc1 (stereo unspecified) | 4.88% | –
Clc1cccc(Cc2c(-c3cccc(Cl)c3)nc3ccc(Cl)cn23)c1 | -13.7% | –
COc1ccc(C(=O)N2CCC(C(=O)Nc3ccc(C)cc3)CC2)cc1 | – | 3.36 µM (active)
CCCCCn1c(SCCC(C)C)nc2c1c(=O)[nH]c(=O)n2C | – | 23.8 µM (active)
CCC(C(=O)NCc1ccc(OC)cc1)n1nc(C)n2c(cc3occc32)c1=O (stereo unspecified) | -1.71% | –
O=C(C(=O)N1CCN(c2ccccc2)CC1)c1ccc2c(c1)OCO2 | -10.2% | –
COC(=O)c1cccc(N2C(=O)C3C4C=CC(CC4)C3C2=O)c1 (stereo unspecified) | -4.67% | –
O=C(CSc1cccc[n+]1[O-])NCCCc1ccccc1 | -10.9% | –
COc1ccccc1CNC(=O)c1ccc(CS(=O)(=O)c2ccccc2)o1 | -4.65% | –
CCCCNC(=O)C[C@@H]1C[C@@]2(C(=O)OC)CC(C)(C)CC=C2N(Cc2ccco2)C1=O | 0.813% | –
CCOC(=O)c1cccc(NC(=O)CN(c2ccc(C)cc2)S(=O)(=O)c2c(C)noc2C)c1 | -3.68% | –
COCCNc1ncnc2c1ncn2[C@H]1CN(CCN2CCOCC2)C[C@@H](CO)O1 | -5.67% | –
CCCCNC(=O)C1CCC(=O)N1CCc1ccccc1 (stereo unspecified) | -10.6% | –
O=C(NCCc1cccc(F)c1)C1CC(O)CN1C(=O)Nc1ccccc1 (stereo unspecified) | -1.53% | –
O=C(NCc1cccnc1)c1ccc2nc([C@@H]3O[C@H](CO)[C@H](O)[C@H](O)[C@H]3O)[nH]c2c1 | -4.09% | –
COC(=O)[C@]12CCCCC=C1N(Cc1ccco1)C(=O)[C@H](CC(=O)NCC1CCCCC1)C2 | -3.48% | –
C=CCn1c(=O)c(C(=O)Nc2ncccc2O)c(O)c2ccccc21 | -22.1% | –
CCCCOCCCNC(=O)C[C@@H]1C[C@@]2(C(=O)OC)CCCCC=C2N(CCC2=CCCCC2)C1=O | 1.64% | –
